p53null 39C kill – p53 null cell cytotoxicity, nonpermissive temperature; Potency, µM (top dose mostly 46.1 µM), inactives show at the top dose activity, negative = cell killing, most hits filed as cytotoxic; 55,000 tested, 0.97% active; H1299 p53-null (neo) cells, 39C, ATPlite viability, 24 h;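 note: potency is the fitted concentration of half-maximal effect; 0% = DMSO only and -100% = full killing by 100 µM tamoxifen; nearly all actives have a fitted effect of over 50% in size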
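H1299 lung cancer cells, p53-null (H1299-neo) or expressing p53 A138V (H1299-p53A138V), were plated overnight at 37C, then exposed to compounds at up to 46 uM for 24 hr at 39C. Viability was read by ATP-based luminescence.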
p53null 32C tox – p53 null cell cytotoxicity, permissive temperature; H1299-neo p53 null cells, ATP luminescence, 24 h, 32C; Potency, µM (highest dose often 46.1 µM), without a hit: at the highest dose activity change, negative = cytotoxicity, most hits filed as cytotoxic; 55,000 tested, 0.62% active; AID 903;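 note: potency is the fitted concentration of half-maximal effect; 0% = DMSO only and -100% = full killing by 100 µM tamoxifen; nearly all actives have a fitted effect of over 55% in size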
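Overnight 37C seeding (600 cells/well) of H1299-neo preceded a 24 hr, 32C exposure to compounds up to 46 uM. ATP levels, read by luminescence after 20 min at RT, indicated surviving cells.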
PMP22 txn – modulates PMP22 transcription in S16 Schwann cells; S16 Pmp22-F2sN Schwann cells, FLuc/NLuc coincidence luminescence, 24 h; Potency, µM (series often up to 57.5 µM), without a hit: top-dose activity change, negative = inhibition, most hits filed as inhibitors; 43,000 tested, 2% active; active = clear falling dose curves in both reporters; inconclusive = both reporters move, but less clearly or upward; inactive = either reporter flat; the % is the NLuc reporter signal; note: potency is the fitted concentration of half-maximal effect; % is set by controls: 0 for no effect and ±100 for the full control effect
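Rat S16 Pmp22-F2sN cells, 500-1,000/well in phenol red-free DMEM + 10% FBS, compound-treated 24 h (37C, 5% CO2). Luminescence: FLuc read, Stop&Glo added, NLuc read.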
mTORC1 inh – reduces mTORC1 signaling in Tsc2 and p53 null MEF cells | AID 493208 | Potency, µM (series often up to 38.3 µM), for inactives: top-dose activity change, negative = inhibition, usual class: inhibitors | Tsc2-/- p53-/- MEF, phospho-rpS6 immunofluorescence/PI, 24 h | 44,000 tested, 0.78% active;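 note: potency is the fitted concentration of half-maximal effect; plate controls were DMSO for no effect and rapamycin for full effect; nearly all actives have a fitted effect of over 50% in size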
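Tsc2-/-, p53-/- MEFs (empty-vector stable line) in DMEM + 10% FBS were treated with compounds 24 h at 37 degree Celsius, fixed, and immunostained for phospho-rpS6 (Alexa-488) with propidium iodide counterstain. Laser-scanning cytometry gave % positive cells, normalized against 7.5 nM rapamycin and DMSO.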
S16 F2sN tox – S16 Schwann cell cytotoxicity; Potency, µM (titrated, usually from 57.5 µM), for the others: top-dose activity change, negative = cytotoxicity, hits mostly cytotoxic; AID 1508642; 43,000 tested, 0.48% active; S16 Pmp22-F2sN Schwann cells viability, CellTiter-Glo, 24 h; note: potency is the fitted concentration of half-maximal effect; % is set by controls: 0 for no effect and ±100 for the full control effect; nearly all actives have a fitted effect of over 65% in size
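S16 Schwann cells carrying the Pmp22-F2sN reporter, seeded in 1536-well format, were exposed to library compounds for 24 h at 37C. Viability was read as CellTiter-Glo luminescence after 15 min at room temperature.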
NLuc saturating – counter-screen for PMP22 expression modulators: NanoLuc inhibition, saturating substrate. shares compounds with PMP22 txn. Secreted NLuc enzyme (filtered S16 cell medium), Nano-Glo luminescence. Potency, µM (doses to about 57.5 µM), for the others: at the top dose activity change, negative = inhibition, actives largely listed as inhibitors. 690 tested, 4% active; note: potency is the fitted concentration of half-maximal effect; % is set by controls: 0 for no effect and ±100 for the full control effect
NLuc Km ctr – inhibits NanoLuc under Km conditions, PMP22 counter-screen; shares compounds with PMP22 txn; secreted NLuc enzyme, coelenterazine luminescence, Km conditions; Potency, µM (titrated, usually from 57.5 µM), for inactives: at the highest dose activity change, negative = inhibition, actives largely listed as inhibitors; 690 tested, 5% active; AID 1508639; note: potency is the fitted concentration of half-maximal effect; % is set by controls: 0 for no effect and ±100 for the full control effect
FLuc counter – inhibits firefly luciferase, PMP22 counter-screen; 690 tested, under 10 active; purified P. pyralis FLuc, luminescence, 10 min; Potency, µM (top dose mostly 57.5 µM), for inactives: at the top dose activity, negative = inhibition, hits mostly inhibitors; shares compounds with PMP22 txn; AID 1508640; note: % of control where 0% means no effect
Target sequence (P08659 whole entry, looked up): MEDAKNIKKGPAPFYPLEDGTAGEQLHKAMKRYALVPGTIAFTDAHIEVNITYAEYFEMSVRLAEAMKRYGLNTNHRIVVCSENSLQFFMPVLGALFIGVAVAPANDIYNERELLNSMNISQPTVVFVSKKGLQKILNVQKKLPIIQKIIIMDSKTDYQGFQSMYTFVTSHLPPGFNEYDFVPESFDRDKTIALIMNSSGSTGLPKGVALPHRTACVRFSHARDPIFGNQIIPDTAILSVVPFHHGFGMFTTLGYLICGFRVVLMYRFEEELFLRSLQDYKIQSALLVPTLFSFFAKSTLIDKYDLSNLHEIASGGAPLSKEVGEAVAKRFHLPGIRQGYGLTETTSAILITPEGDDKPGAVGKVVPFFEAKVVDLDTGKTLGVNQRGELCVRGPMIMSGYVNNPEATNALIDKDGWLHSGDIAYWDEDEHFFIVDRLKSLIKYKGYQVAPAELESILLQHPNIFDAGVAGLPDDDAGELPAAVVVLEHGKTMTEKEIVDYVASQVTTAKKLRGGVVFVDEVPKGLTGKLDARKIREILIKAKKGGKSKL
S16 viab conf – confirmation of cytotoxicity in S16 Pmp22-F2sN Schwann cells (luciferase reporters placed in the Pmp22 gene). shares compounds with PMP22 txn. S16 Schwann cells viability, CellTiter-Glo ATP luminescence, 24 h. Potency, µM (series often up to 57.5 µM), without a hit: at the highest dose activity change, negative = viability loss, hits mostly cytotoxic. 690 tested, 7% active; note: potency is the fitted concentration of half-maximal effect; % is set by controls: 0 for no effect and ±100 for the full control effect
PMP22 txn conf – PMP22 transcription modulation, confirmatory | shares compounds with PMP22 txn | AID 1508646 | 690 tested, 22% active | S16 Schwann cells Pmp22-F2sN, dual luciferase, 24 h | Potency, µM (highest dose often 57.5 µM), inactives show at the highest dose activity change, negative = inhibition, most hits filed as inhibitors; active = clear falling dose curves in both reporters; inconclusive = both reporters move, but less clearly or upward; inactive = either reporter flat; the % is the FLuc reporter signal; note: potency is the fitted concentration of half-maximal effect
PMP22 prot conf – confirmation of modulators of rat PMP22 protein expression; shares compounds with PMP22 txn; S16 Schwann cells Pmp22-HiBiT, luminescence, 48 h; Potency, µM (highest dose often 27.9 µM), inactives show top-dose activity change, negative = inhibition, hits mostly inhibitors; 95 tested, under 10 active
Target sequence (P25094 whole entry, looked up): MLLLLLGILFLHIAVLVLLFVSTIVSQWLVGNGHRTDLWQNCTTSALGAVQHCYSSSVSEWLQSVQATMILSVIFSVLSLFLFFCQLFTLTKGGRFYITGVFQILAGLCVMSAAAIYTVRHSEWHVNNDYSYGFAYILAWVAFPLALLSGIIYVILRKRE
Active calls of the source: *; [ ] = remark or other dose. This is a sample that favours compounds with a hit; in the whole collection about 3.2% have one here. Unless noted, calls come from the whole dose curve; as a rule, active = well fitted curve in the direction sought with a large enough effect; inconclusive = small, poorly fitted or top-dose-only effect, or another doubt; inactive = no such curve, though single readings can be large; an effect the other way counts as inactive or inconclusive.

What do the screens show for `COCCNC(=O)Cn1nc(-c2ccccc2)c2ccccc2c1=O`?
p53null 39C kill: 2%; p53null 32C tox: -13%; PMP22 txn: -2%; mTORC1 inh: -2%; S16 F2sN tox: -1%

Results for CCc1ccc(NC(=O)CSC2=Nc3ccccc3C3=NC(CCC(=O)NCc4ccccc4)C(=O)N23)cc1 (stereo not given) ?
p53null 39C kill: 3%; p53null 32C tox: -2%; PMP22 txn: -24%; mTORC1 inh: -8%; S16 F2sN tox: 7%

How did CC(=O)OCC#CCSc1nnc(-c2cccc(Br)c2)o1 do in these assays?
p53null 39C kill: -3%; p53null 32C tox: -6%; PMP22 txn: 9.2µM*; mTORC1 inh: 3%; S16 F2sN tox: 10%; NLuc saturating: inconclusive; NLuc Km ctr: inconclusive; FLuc counter: -12%; S16 viab conf: inconclusive; PMP22 txn conf: inconclusive

How did COC(=O)c1c(NC(=O)c2cc3nc(-c4ccc(OC)cc4)cc(C(F)(F)F)n3n2)sc2c1CCCC2 do in these assays?
p53null 39C kill: 16%; p53null 32C tox: -13%; PMP22 txn: -8%; mTORC1 inh: 0%; S16 F2sN tox: 7%

What do the screens show for `COc1ccc2c(c1)CC(C(=O)Nc1ccc(OC)cc1OC)CO2` (stereo not given)?
p53null 39C kill: 4%; p53null 32C tox: -3%; PMP22 txn: -15%; mTORC1 inh: -19%; S16 F2sN tox: -3%

What do the screens show for `CCOC(=O)c1oc2c(c1C)-c1nn(Cc3ccc(Cl)cc3)cc1CC2`?
p53null 39C kill: 21%; p53null 32C tox: 25%; PMP22 txn: inconclusive; mTORC1 inh: -9%; S16 F2sN tox: -9%; NLuc saturating: inconclusive; NLuc Km ctr: inconclusive; FLuc counter: 3%; S16 viab conf: -17%; PMP22 txn conf: -6%

How did CCCOc1ccc(CN2C(=O)C(=O)c3cccc(C)c32)cc1 do in these assays?
p53null 39C kill: inconclusive; p53null 32C tox: 67%; PMP22 txn: 11µM*; mTORC1 inh: inconclusive; S16 F2sN tox: -7%; NLuc saturating: inconclusive; NLuc Km ctr: inconclusive; FLuc counter: -16%; S16 viab conf: inconclusive; PMP22 txn conf: inconclusive

Results for COc1ccc(Br)cc1S(=O)(=O)N1CCCC1 ?
p53null 39C kill: -12%; p53null 32C tox: 1%

Results for COc1ccc(NC(=O)CSc2oc(-c3cccs3)nc2S(=O)(=O)c2ccc(C)cc2)c(OC)c1 ?
p53null 39C kill: -5%; p53null 32C tox: 7%; PMP22 txn: 60%; mTORC1 inh: 3%; S16 F2sN tox: 7%

How did Cc1ccc(NC(=O)C2CCN(c3nnc(C)c4c(C)n(-c5ccccc5)nc34)CC2)cc1Cl do in these assays?
p53null 39C kill: 30%; p53null 32C tox: -4%; PMP22 txn: -3%; mTORC1 inh: -8%; S16 F2sN tox: 11%

Results for CC1CCN(C(=O)c2ccc(NC(=O)c3nsc4ccccc34)cc2)CC1 ?
p53null 39C kill: inconclusive; p53null 32C tox: inconclusive; PMP22 txn: -4%; mTORC1 inh: 0%; S16 F2sN tox: 3%

How did Cc1ccc(C)n1-c1nnc(N2CCCC(C(=O)Nc3ccccc3Br)C2)s1 (stereo not given) do in these assays?
p53null 39C kill: 0%; p53null 32C tox: 4%; PMP22 txn: 17µM*; mTORC1 inh: -9%; S16 F2sN tox: -12%; NLuc saturating: -17%; NLuc Km ctr: inconclusive; FLuc counter: 0%; S16 viab conf: 14%; PMP22 txn conf: -20%

Results for CCc1ccc(NC(=O)c2ccc3c(c2)c(C)c(C)n3Cc2ccccc2)cc1 ?
p53null 39C kill: 4%; p53null 32C tox: 15%; PMP22 txn: inconclusive; mTORC1 inh: -14%; S16 F2sN tox: -8%; NLuc saturating: -9%; NLuc Km ctr: 3%; FLuc counter: inconclusive; S16 viab conf: -6%; PMP22 txn conf: inconclusive

Results for COc1ccc(-c2c(C)nn3c(N4CCN(c5cc(Cl)ccc5C)CC4)cc(C)nc23)cc1OC ?
p53null 39C kill: 4%; p53null 32C tox: -3%; PMP22 txn: 15µM*; mTORC1 inh: -18%; S16 F2sN tox: 13%; NLuc saturating: -16%; NLuc Km ctr: inconclusive; FLuc counter: 3%; S16 viab conf: 1%; PMP22 txn conf: -37%

Results for CCc1ccc(-n2c(=O)c3c4c(sc3n(Cc3ccc(F)cc3)c2=O)CCCC4)cc1 ?
p53null 39C kill: 10%; p53null 32C tox: -5%; PMP22 txn: -14%; mTORC1 inh: 2%; S16 F2sN tox: 4%

How did O=C(Nc1ccc(Br)cc1F)N1CCC(CN2CCCC2)CC1 do in these assays?
p53null 39C kill: 2%; p53null 32C tox: 1%; PMP22 txn: -10%; mTORC1 inh: -5%; S16 F2sN tox: 0%

Results for CCCN1CCN(CCCNC(=O)Cn2c(-c3cccs3)cc3ccccc32)CC1 ?
p53null 39C kill: 3%; p53null 32C tox: -6%; PMP22 txn: inconclusive; mTORC1 inh: 1%; S16 F2sN tox: 6%; PMP22 prot conf: inconclusive

Bioassay records from PubChem BioAssay.
